Hit rate of the full screen: of about 30,000 compounds, about 110 (0.37%) were called active. The list comes from a sample in which actives are over-represented; it also holds similar structures and randomly drawn compounds. Unmarked numbers belong to inactive results.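 Rule for the calls: active = delta delta Cp rounded down to an integer at or above 3, about 3 SD of DMSO wells; inactive = the rest.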

The nature of this assay: inhibitors of YB-1 gene expression, primary screen, cell-based, fluorescence (AID 434959).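 Note: higher means less YB-1 transcript or more CDIP transcript relative to DMSO.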 The following applies: U2OS, qRT-PCR YB-1 vs CDIP delta delta Cp, 16 h; stronger effect = higher value; zero = DMSO, each unit about twofold.
As to `C[C@@H]1CN([C@@H](C)CO)C(=O)c2cc(N(C)C)ccc2O[C@H]1CN(C)Cc1ccc(C(F)(F)F)cc1`, the delta Cp (YB-1 minus CDIP) was -0.101. Regarding `COc1ccc(S(=O)(=O)Nc2ccc3c(c2)C(=O)N([C@H](C)CO)C[C@@H](C)[C@@H](CN(C)CC2CCCCC2)O3)cc1`, the delta Cp (YB-1 minus CDIP) was 0.268. For the molecule `C[C@@H]1CCCCO[C@H](CN(C)C(=O)c2ccccc2)[C@@H](C)CN([C@H](C)CO)C(=O)c2cc(NC(=O)Nc3cccc4ccccc34)ccc2O1`, the delta Cp (YB-1 minus CDIP) is -0.0616. The result for `C[C@H](CO)N1C[C@H](C)[C@H](CN(C)S(=O)(=O)c2cccs2)Oc2ccc(NS(=O)(=O)c3ccccc3)cc2C1=O` reads -0.379; that for `COc1ccc(NC(=O)N(C)C[C@H]2Oc3ccc(NC(=O)Nc4ccc5c(c4)OCO5)cc3C(=O)N([C@H](C)CO)C[C@H]2C)cc1`, 0.191; that for `C=CCN1C(=O)[C@]2(O[C@H](CCn3cc(CCO)nn3)[C@@H]([Si](C)(C)c3ccc(OC)cc3)[C@@H]2C)c2cc(N3CCOC3=O)ccc21`, -0.00312. The result for `C[C@@H]1CN([C@@H](C)CO)C(=O)CCCn2cc(nn2)CO[C@@H]1CN(C)C(=O)C1CCCCC1` reads -0.464; that for `C[C@H](CO)N1C[C@H](C)[C@H](CN(C)CC2CC2)Oc2ccc(NS(=O)(=O)c3ccccc3)cc2CC1=O`, -0.128; that for `CCCN(C)C[C@@H]1OCCCC[C@@H](C)Oc2ccc(NC(=O)CCCN(C)C)cc2C(=O)N([C@H](C)CO)C[C@@H]1C`, -0.0474.

`C[C@@H]1CN([C@H](C)CO)C(=O)Cc2cc(NS(=O)(=O)c3ccc(F)cc3)ccc2O[C@@H]1CN(C)S(=O)(=O)c1ccc(F)cc1`: the delta Cp (YB-1 minus CDIP) was -0.0534. The same measure for `COc1ccc(NC(=O)N(C)C[C@H]2Oc3ccc(NS(=O)(=O)c4ccc(F)cc4)cc3C(=O)N([C@@H](C)CO)C[C@@H]2C)cc1`: 0.491; for `Cc1noc(C)c1NC(=O)N(C)C[C@H]1Oc2c(NS(=O)(=O)c3cccs3)cccc2C(=O)N([C@@H](C)CO)C[C@@H]1C`: -0.0216; for `COC(=O)CCCCCCC(=O)N/N=C/c1ccc(O)c(O)c1O`: -0.105.

In the case of `Cc1noc(C)c1S(=O)(=O)Nc1ccc2c(c1)CC(=O)N([C@@H](C)CO)C[C@H](C)[C@H](CN(C)C(=O)Nc1cccc3ccccc13)O2`, the delta Cp (YB-1 minus CDIP) is -0.29. The same measure for `C[C@H]1CN([C@@H](C)CO)C(=O)c2cccc(NC(=O)NC3CCCCC3)c2O[C@H]1CN(C)CC1CCCCC1`: -0.236. The same measure for `CC(C)(C)OC(=O)Nc1cccc(/C=N/NC(=O)CCCCCC(=O)Nc2ccccc2O)c1`: -0.601.

As for `C[C@@H]1CN([C@@H](C)CO)C(=O)Cc2cc(NC(=O)Cc3ccccc3)ccc2O[C@@H]1CN(C)Cc1ccc(Oc2ccccc2)cc1`, the delta Cp (YB-1 minus CDIP) was -0.162.

Regarding `CC1(C)C2CC[C@]3(C)C(C(=O)C=C4[C@@H]5C[C@@](C)(C(=O)O)CC[C@]5(C)CC[C@]43C)[C@@]2(C)CC[C@@H]1O` (stereo partly specified), the delta Cp (YB-1 minus CDIP) was 0.127. The same measure for `C[C@H]1CN([C@@H](C)CO)C(=O)Cc2cc(NC(=O)CCCN(C)C)ccc2O[C@@H]1CN(C)Cc1ccc(-c2ccccc2)cc1`: -1.08. For `C[C@@H]1CN([C@@H](C)CO)C(=O)Cc2cc(NC(=O)C3CCCCC3)ccc2O[C@@H]1CN(C)CC1CCCCC1`, the delta Cp (YB-1 minus CDIP) was 0.332.

On to `COC(=O)[C@]1(Cc2ccccc2CN=[N+]=[N-])N=C(c2ccc(OCCCO)cc2)O[C@@H]1c1ccccc1CN=[N+]=[N-]`, for which the delta Cp (YB-1 minus CDIP) was 0.139.

Turning to `COc1cccc(NC(=O)N(C)C[C@@H]2OCc3cn(nn3)CCCC(=O)N([C@@H](C)CO)C[C@H]2C)c1`, the delta Cp (YB-1 minus CDIP) is 0.0991. `C/C(=C\CC[C@H](CO)[C@@H]1CC[C@]2(C)C3=C(CC[C@@]12C)[C@@]1(C)CCC(=O)C(C)(C)C1CC3)C(=O)O` (stereo partly specified): the delta Cp (YB-1 minus CDIP) is -0.0322. The result for `CC(C)NC(=O)Nc1ccc2c(c1)CC(=O)N([C@H](C)CO)C[C@@H](C)[C@H](CN(C)S(=O)(=O)c1ccccc1)O2` reads 0.113.

For the molecule `O=C1O[C@@H](c2ccccc2)[C@@H](c2ccccc2)N2[C@@H](c3ccccc3OCCO)[C@]3(C(=O)Nc4ccc(C#CC5(O)CCCCCC5)cc43)[C@@H](C(=O)N3CCN(c4ncccn4)CC3)[C@H]12`, the delta Cp (YB-1 minus CDIP) was -0.244. In the case of `C[C@@H]1CN([C@@H](C)CO)C(=O)CCCn2nncc2CO[C@H]1CN(C)C(=O)Nc1ccc(C(F)(F)F)cc1`, the delta Cp (YB-1 minus CDIP) is -0.177. The result for `Cc1ccoc1CC[N+](C)(C)C` reads -0.0929; that for `C[C@@H]1CN([C@@H](C)CO)C(=O)CCCn2nncc2CO[C@@H]1CN(C)Cc1ccccc1`, 0.131; that for `O=C(N/N=C/c1cc(F)ccc1O)c1ccccc1O`, 0.293. As for `C[C@H]1CN([C@@H](C)CO)C(=O)c2cc(NC(=O)Cc3cn(C)c4ccccc34)ccc2O[C@H]1CN(C)CC1CCCCC1`, the delta Cp (YB-1 minus CDIP) is -0.873.

For `C[C@@H]1CN([C@@H](C)CO)C(=O)Cc2cc(NC(=O)C3CC3)ccc2O[C@@H]1CN(C)S(C)(=O)=O`, the delta Cp (YB-1 minus CDIP) is 0.012. The same measure for `O=C1C2CC3CC1CC(C(=O)O)(C3)C2`: 0.106; for `C[C@H](CO)N1C[C@H](C)[C@H](CN(C)CC2CCCCC2)Oc2ccc(NC(=O)CCCCCC(=O)Nc3ccccc3N)cc2CC1=O`: -0.217; for `C[C@H]1CN([C@@H](C)CO)C(=O)CCCn2cc(nn2)CO[C@@H]1CN(C)S(=O)(=O)c1ccc(-n2cccn2)cc1`: -0.848. The same measure for `COc1cc(/C=N\NC(=O)CCCCCCC(=O)NO)c(Br)cc1O`: -0.218; for `COC(=O)C1=C(N)Oc2cc(C)oc(=O)c2C1c1cccnc1` (stereo unspecified): -0.311; for `CCOC(=O)c1cnn2c(C(F)(F)F)cc(C)nc12`: -0.121. The result for `Cc1ccc(C(=O)c2coc3ccc(O)c(CN(C)C)c23)cc1` reads 0.308.

Consider `CC(C)(C)C(=O)CSc1nc2ccccc2c(=O)n1CC1CC1`, for which the delta Cp (YB-1 minus CDIP) was -0.316. The result for `C[C@H](CO)N1C[C@H](C)[C@H](CN(C)Cc2ccc(-c3ccccc3)cc2)Oc2ccc(NC(=O)Nc3ccc(F)cc3)cc2CC1=O` reads -0.469; that for `COc1ccc(S(=O)(=O)N(C)C[C@@H]2Oc3ccc(NC(=O)CCC(F)(F)F)cc3C(=O)N([C@@H](C)CO)C[C@@H]2C)cc1`, -0.166; that for `C[C@@H]1CN([C@H](C)CO)C(=O)CCCn2nncc2CO[C@@H]1CN(C)C(=O)OCc1ccccc1`, 0.0587.

Turning to `Cc1onc(-c2c(Cl)cccc2Cl)c1C(=O)N=S(C)(C)=O`, the delta Cp (YB-1 minus CDIP) was -0.447.

For the molecule `Cc1ccc(S(=O)(=O)Nc2cccc3c2O[C@@H](CN(C)S(=O)(=O)c2c(C)noc2C)[C@@H](C)CN([C@H](C)CO)C3=O)cc1`, the delta Cp (YB-1 minus CDIP) is -0.382. With `C[C@H]1CN([C@@H](C)CO)C(=O)CCCn2cc(nn2)CO[C@H]1CN(C)S(=O)(=O)c1ccc2ccccc2c1`, the delta Cp (YB-1 minus CDIP) is 0.00166. The result for `COc1ccc(CN(C)C[C@H]2Oc3ccc(NC(=O)Cn4cnnn4)cc3CC(=O)N([C@@H](C)CO)C[C@@H]2C)cc1` reads -0.171; that for `C[C@@H]1CN([C@H](C)CO)C(=O)c2cccc(NS(=O)(=O)c3ccc(F)cc3)c2O[C@@H]1CN(C)C(=O)Nc1ccc(C(F)(F)F)cc1`, -0.00681. The same measure for `O=C(O)CCCCCCC(=O)N/N=C/c1cccs1`: -0.0775; for `O=C(O)CCCCCC(=O)N/N=C/c1ccncc1Br`: -0.0121. The same measure for `C[C@@H]1CN([C@@H](C)CO)C(=O)Cc2cc(NC(=O)Nc3cccc4ccccc34)ccc2O[C@@H]1CN(C)CC1CCCCC1`: 0.088; for `Cc1noc(C)c1S(=O)(=O)Nc1ccc2c(c1)C(=O)N([C@@H](C)CO)C[C@@H](C)[C@H](CN(C)C(=O)Nc1cccc3ccccc13)O2`: 0.0124; for `C[C@H]1CN([C@@H](C)CO)C(=O)CCCn2cc(nn2)CO[C@H]1CN(C)C(=O)Nc1ccc(F)cc1`: -0.241.

Regarding `Cc1noc(C)c1S(=O)(=O)Nc1ccc2c(c1)C(=O)N([C@@H](C)CO)C[C@H](C)[C@H](CN(C)C(=O)Nc1ccc(C(F)(F)F)cc1)O2`, the delta Cp (YB-1 minus CDIP) is -0.372. The result for `COc1ccc(S(=O)(=O)N(C)C[C@H]2Oc3c(NC(=O)NC4CCCCC4)cccc3C(=O)N([C@@H](C)CO)C[C@@H]2C)cc1` reads -0.0504; that for `C[C@@H]1CN([C@H](C)CO)C(=O)c2cc(NC(=O)Cc3ccccc3)ccc2O[C@@H]1CN(C)CC1CCCCC1`, -0.0442; that for `O=C(N/N=C/c1ccc(Oc2ccccc2)cc1)c1ccccn1`, -0.417. For `C[C@@H]1CN([C@H](C)CO)C(=O)c2cc(N(C)C)ccc2O[C@@H]1CN(C)S(C)(=O)=O`, the delta Cp (YB-1 minus CDIP) was -0.194. The same measure for `CCc1c(C)n([O-])c2c([n+]1=O)CCCCC2`: 6.44 (active). The result for `COc1ccc2nc3c(nc2c1)C(=O)c1ccccc1C3=O` reads 0.188. The same measure for `C[C@@H]1CN([C@@H](C)CO)C(=O)CCCn2cc(nn2)CO[C@H]1CN(C)Cc1ccc(C(=O)O)cc1`: 0.212; for `C[C@H](CO)N1C[C@H](C)[C@H](CN(C)C(=O)Nc2ccc(C(F)(F)F)cc2)Oc2ccc(N(C)C)cc2CC1=O`: 0.00881.

The record behind these values is PubChem BioAssay AID434959 (Broad Institute, 2010).
